Screening results from PubChem BioAssay.
GCN5L2 inh – GCN5L2 (KAT2A) acetyltransferase inhibition; Q92830; GCN5L2 HAT assay, ThioGlo1 CoA-SH fluorescence; actives 0.21% (n = 390,000); Potency, µM (series often up to 58.9 µM), for inactives: at the highest dose activity change, negative = inhibition, hits mostly inhibitors
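GCN5L2 (20 nM) in 50mM HEPES pH 7.5, 0.1mM EDTA, 0.01% Tween-20 preincubated 15 min with compounds at room temperature. Reaction started with H3(1-25) 75uM, acetyl-CoA 70uM, ThioGlo1 50uM; CoA-thiol fluorescence (Ex340/Em540) read at 0 and 20 min.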
Sfp PPTase inh – blocks B. subtilis Sfp PPTase activity | Biochemical Sfp PPTase activity, qHTS | actives 3.5% (n = 310,000) | Potency, µM, for the others: largest response in the series, negative = inhibition, hits mostly inhibitors | AID 1490;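 also: the enzyme is Sfp with the accession as filed and its product quenches rhodamine fluorescence; 0% = enzyme reaction without inhibitor and -100% = no enzyme wells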
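Buffer: 50 mM Hepes-Na pH 7.6, 10 mM MgCl2, 0.01% Nonidet P-40, 0.01% BSA. Enzyme 15 nM, pre-exposed to compound 15 min; substrates then added and fluorescence change tracked over 30 min.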
GLS inh – glutaminase GLS (human) inhibition; O94925; GLS enzymatic activity, qHTS titration; Potency, µM (top dose mostly 45.5 µM), inactives show top-dose activity change, negative = inhibition, hits mostly inhibitors; actives 0.21% (n = 410,000); AID 624170
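Two-point fluorescence kinetic (t0, 30 min RT) for hKGA; glutamate detected via glutamate oxidase–HRP–Amplex Red. Substrate: 1 mM L-glutamine solution; buffer 45 mM KH2PO4, pH 8.2.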
TrxR1 substrate – rat thioredoxin reductase 1 substrate activity; O89049; actives 0.01% (n = 390,000); Potency, µM (top dose mostly 114 µM), for the others: at the top dose activity change, negative = substrate turnover; AID 588456; purified TrxR1 substrate turnover, NADPH consumption readout; also: nearly all actives have a fitted effect of over 50% in size
Target sequence (O89049 whole entry, looked up): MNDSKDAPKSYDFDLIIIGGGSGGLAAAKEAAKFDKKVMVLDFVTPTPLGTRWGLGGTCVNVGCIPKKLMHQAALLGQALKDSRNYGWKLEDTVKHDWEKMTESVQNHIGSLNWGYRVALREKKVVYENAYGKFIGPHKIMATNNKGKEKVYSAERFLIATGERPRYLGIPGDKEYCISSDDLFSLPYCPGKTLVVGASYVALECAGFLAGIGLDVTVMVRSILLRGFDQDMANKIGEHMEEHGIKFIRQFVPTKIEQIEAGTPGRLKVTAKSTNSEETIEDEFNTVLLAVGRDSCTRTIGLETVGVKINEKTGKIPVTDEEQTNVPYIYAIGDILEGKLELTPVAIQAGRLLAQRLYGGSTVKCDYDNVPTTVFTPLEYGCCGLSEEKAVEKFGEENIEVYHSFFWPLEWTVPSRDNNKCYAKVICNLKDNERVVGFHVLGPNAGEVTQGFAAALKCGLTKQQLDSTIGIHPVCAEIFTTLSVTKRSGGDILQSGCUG
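Rat TrxR1, dispensed at 90 nM, was prereduced with 400 uM NADPH (final) for 5 min at ~22 deg C, then incubated with compound 15 min before 400 uM selenite. A first-read NADPH fluorescence drop versus no-compound background flagged substrates.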
VDR inhibitor – vitamin D3 receptor (human) inhibition; P11473; VDR-SRC2-3 peptide fluorescence polarization, 2 h; Potency, µM, for inactives: max response, negative = inhibition, actives largely listed as inhibitors; actives 0.93% (n = 400,000); AID 504847
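The screen uses fluorescence polarization to detect compounds that interfere with recruitment of the SRC2-3 coactivator peptide to VDR; plates are read after 2 h at room temperature.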
rTrxR1 inhibitor – rat TrxR1 inhibition; recombinant rTrxR1, NADPH fluorescence consumption, selenite substrate; Potency, µM (series often up to 114 µM), for inactives: at the top dose activity change, negative = inhibition, actives largely listed as inhibitors; actives 1% (n = 390,000); also: nearly all actives have a fitted effect of over 65% in size
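Rat TrxR1 (90 nM in the dispensed reagent) was pre-reduced with 400 uM NADPH for 5 min at room temperature, then incubated with compound for 15 min. After 400 uM selenite was added, NADPH fluorescence (Ex 340/Em 450 nm) was followed for 8 min.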
An asterisk follows results filed as active; ! = a repeat was not active; [ ] = dose if it differs, or a comment. Sampled rows, rich in hits. Any-hit rate of the full collection: about 3.8%. Calls follow the shape of the dose curve; as a rule, active = well fitted curve in the direction sought with a large enough effect; inconclusive = small, poorly fitted or top-dose-only effect, or another doubt; inactive = no such curve, though single readings can be large; an effect the other way counts as inactive or inconclusive. Unless noted, % is scaled to controls: 0 for no effect and ±100 for the full control effect; potency is read from the fitted curve at half-maximal effect.

For O=C(CCc1ccc(O)c(O)c1)N/N=C/c1cc2c(cc1[N+](=O)[O-])OCO2 the results were GCN5L2 inh -15%, Sfp PPTase inh 40µM*, GLS inh inconclusive, TrxR1 substrate -1%, VDR inhibitor -7% and rTrxR1 inhibitor inconclusive.
CCOc1ccc(C(=O)Nc2nnc(C(C)C)s2)cc1OCC was read as GCN5L2 inh -1%, Sfp PPTase inh 89µM*, GLS inh -1%, TrxR1 substrate 4%, VDR inhibitor -2% and rTrxR1 inhibitor 2%.
Screening Cc1c(NC(=S)NC(=O)c2ccc(-c3ccc(Cl)cc3)o2)cccc1C(=O)O returned GCN5L2 inh -7%, Sfp PPTase inh -29%, GLS inh 20%, TrxR1 substrate -2%, VDR inhibitor inconclusive and rTrxR1 inhibitor inconclusive.
`O=C(Nc1nc(=S)ss1)c1ccc(Cl)cc1Cl` gave GCN5L2 inh -7%, Sfp PPTase inh 13µM*, GLS inh -1%, TrxR1 substrate 15%[57.1 µM], VDR inhibitor -14% and rTrxR1 inhibitor 20%[57.1 µM].
O=C(Nc1ccc(Cl)cc1)c1cccc(N2C(=O)C3C4CCC(C4)C3C2=O)c1 (stereo not drawn) was read as GCN5L2 inh -4%, Sfp PPTase inh 6%, GLS inh 3%, TrxR1 substrate -13%, VDR inhibitor 8% and rTrxR1 inhibitor -10%.
`Cc1nc(-c2ccc(Cl)cc2)sc1C1(C)CC(c2cccnc2)=NO1` (stereo not drawn) gave GCN5L2 inh 29%, Sfp PPTase inh 56µM*, GLS inh -10%, TrxR1 substrate 5%, VDR inhibitor -17% and rTrxR1 inhibitor 8%.
For CCCCn1nc(C(=O)Oc2ccc3c(C)cc(=O)oc3c2)c2ccccc2c1=O the results were GCN5L2 inh inconclusive, Sfp PPTase inh 3%, GLS inh 16%, TrxR1 substrate 569%, VDR inhibitor inconclusive and rTrxR1 inhibitor 79µM*.
CCCn1nc([N+](=O)[O-])c(C(C#N)c2nc3ccccc3o2)c(Cl)c1=O (stereo not drawn) was read as GCN5L2 inh -15%, Sfp PPTase inh -17%, GLS inh 21%, TrxR1 substrate -15%, VDR inhibitor inconclusive and rTrxR1 inhibitor 11µM*.
Clc1ncc(CSc2ccccc2)s1 was read as GCN5L2 inh -4%, Sfp PPTase inh 17%, GLS inh 7%, TrxR1 substrate 9%[57.1 µM], VDR inhibitor -7% and rTrxR1 inhibitor 27%[57.1 µM].
COc1cc(CNc2ccccc2SC)cc(OC)c1OC was read as GCN5L2 inh -14%, Sfp PPTase inh inconclusive, GLS inh 12%, TrxR1 substrate 6%, VDR inhibitor 6% and rTrxR1 inhibitor 12%.
Cn1nnnc1Sc1ncnc2scc(Br)c12 was read as GCN5L2 inh 1%, GLS inh 0%, TrxR1 substrate 5%, VDR inhibitor -29% and rTrxR1 inhibitor 5.6µM*.
`COc1cc(-c2nc3ccccn3c2/N=C/c2ccc(F)cc2)ccc1O` gave GCN5L2 inh -30%, Sfp PPTase inh 50µM*, GLS inh -3%, TrxR1 substrate 1%[57.1 µM], VDR inhibitor 0% and rTrxR1 inhibitor 2%[57.1 µM].
For CC1=C(C(=O)Nc2ccccc2)C(c2ccco2)NC(=O)N1 (stereo not drawn) the results were GLS inh -9%, TrxR1 substrate -2%, VDR inhibitor -2% and rTrxR1 inhibitor -6%.
For CCOc1cc(-c2ccc3c(c2)OCO3)cc(=O)c2c(C)oc(C)c12 the results were GCN5L2 inh -23% and Sfp PPTase inh 32µM*.
For Cc1cc(C)cc(NC(=O)CCN2CCOCC2)c1 the results were GCN5L2 inh 0%, Sfp PPTase inh 30%, GLS inh 12%, TrxR1 substrate 1%, VDR inhibitor 3% and rTrxR1 inhibitor 43%[2.29 µM].
